High-throughput results as filed in PubChem BioAssay.
In the library only some 12% were active in any assay of this set; here they are far more common.
G9a block – qHTS Assay for Inhibitors of Histone Lysine Methyltransferase G9a; Histone-lysine N-methyltransferase EHMT2 (Homo sapiens), Q96KQ7; G9a H3K9 monomethylation, AlphaScreen, 2 h; Potency, µM (titrated, usually from 102 µM), inactives show at the top dose activity, negative = inhibition, most hits filed as inhibitors; 350,000 compounds, 8.8% hits; further: on the % scale 0 is the no-effect control and ±100 the full control effect; nearly all actives have a fitted effect of over 75% in size
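Compounds were preincubated with 20 nM G9a for 15 min, after which biotinylated H3K9 peptide (500 nM) and SAM (20 uM) started a 2 h room-temperature reaction. Monomethylated product was quantified by antibody-based AlphaScreen chemiluminescence.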
BAZ2B inh – qHTS Assay for Inhibitors of BAZ2B; Bromodomain adjacent to zinc finger domain protein 2B (Homo sapiens), Q9UIF8; AlphaScreen BAZ2B-H3K14Ac peptide displacement; Potency, µM (titrated, usually from 114 µM), inactives show at the top dose activity change, negative = inhibition, usual class: inhibitors; 360,000 compounds, 4.4% hits; AID 504333, 2011; further: on the % scale 0 is the no-effect control and ±100 the full control effect; nearly all actives have a fitted effect of over 60% in size
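AlphaScreen displacement of biotin-H3(5-23)K14Ac peptide (50 nM final) from BAZ2B (50 nM final) in PBS pH 7.4, 0.01% Tween-20; complex preformed 30 min RT, then compounds (top 110 uM) 30 min RT, beads 20 min dark.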
PLK1 PBD block – qHTS for Inhibitors of PLK1-PDB (polo-like kinase 1 - polo-box domain): Primary Screen; Plk1 PBD binding of FITC phosphopeptide, fluorescence polarization; Potency, µM, inactives show max response, negative = inhibition, most hits filed as inhibitors; 360,000 compounds, 2.8% hits; further: series mostly up to about 57 µM; on the % scale 0 is the no-effect control and ±100 the full control effect; nearly all actives have a fitted effect of over 65% in size
Target sequence (P53350 whole entry, looked up, the tested form may be a part): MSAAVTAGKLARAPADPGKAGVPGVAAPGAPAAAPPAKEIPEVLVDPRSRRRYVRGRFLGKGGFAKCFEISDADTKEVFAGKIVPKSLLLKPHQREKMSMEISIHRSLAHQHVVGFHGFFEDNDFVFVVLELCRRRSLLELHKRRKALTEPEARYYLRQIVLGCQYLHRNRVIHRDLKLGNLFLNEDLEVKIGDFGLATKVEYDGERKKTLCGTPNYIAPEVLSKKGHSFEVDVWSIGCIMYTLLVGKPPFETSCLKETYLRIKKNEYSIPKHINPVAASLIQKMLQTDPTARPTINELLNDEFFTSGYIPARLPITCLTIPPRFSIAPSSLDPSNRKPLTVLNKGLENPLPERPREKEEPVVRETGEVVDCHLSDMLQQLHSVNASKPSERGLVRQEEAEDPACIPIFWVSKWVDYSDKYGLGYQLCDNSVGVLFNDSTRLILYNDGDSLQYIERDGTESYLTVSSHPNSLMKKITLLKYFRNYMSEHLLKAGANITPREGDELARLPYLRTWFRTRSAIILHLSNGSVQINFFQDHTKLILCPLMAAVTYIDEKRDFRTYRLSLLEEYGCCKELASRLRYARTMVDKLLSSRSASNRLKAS
Sfp inh – qHTS Assay for Inhibitors of Bacillus subtilis Sfp phosphopantetheinyl transferase (PPTase); 4'-phosphopantetheinyl transferase ffp (Bacillus subtilis), Q9F4F7; AID 1490, 2009; Potency, µM, for the others: largest response in the series, negative = inhibition, hits mostly inhibitors; Biochemical Sfp PPTase activity, qHTS; 310,000 compounds, 3.5% hits;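 further: the enzyme is Sfp with the accession as filed and its product quenches rhodamine fluorescence; 0% = enzyme reaction without inhibitor and -100% = no enzyme wells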
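After 15 min at room temperature with compound, 15 nM Sfp received 5 uM rhodamine-CoA plus 12.5 uM BHQ-2-ybbR (50 mM Hepes pH 7.6, 10 mM MgCl2). Rate came from the fluorescence difference over 30 min, ex 525/em 598 nm.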
JMJD2A Tudor inh – qHTS Assay for Inhibitors of JMJD2A-Tudor Domain; Lysine-specific demethylase 4A (Homo sapiens), O75164; AlphaScreen JMJD2A-Tudor / H3K4me3 peptide binding; Potency, µM (highest dose often 114 µM), without a hit: at the top dose activity change, negative = inhibition, hits mostly inhibitors; 390,000 compounds, 4.4% hits; further: on the % scale 0 is the no-effect control and ±100 the full control effect; nearly all actives have a fitted effect of over 50% in size
HP1b chromo inh – HTS for Inhibitors of HP1-beta Chromodomain Interactions with Methylated Histone Tails | 390,000 compounds, 0.56% hits | Chromobox protein homolog 1 (Homo sapiens), P83916 | AlphaScreen HP1-beta / biotin-H3K9me3 peptide binding | AID 540317, 2011 | Potency, µM (top dose mostly 114 µM), inactives show top-dose activity change, negative = inhibition, usual class: inhibitors; further: nearly all actives have a fitted effect of over 70% in size
Target sequence (P83916 whole entry, looked up): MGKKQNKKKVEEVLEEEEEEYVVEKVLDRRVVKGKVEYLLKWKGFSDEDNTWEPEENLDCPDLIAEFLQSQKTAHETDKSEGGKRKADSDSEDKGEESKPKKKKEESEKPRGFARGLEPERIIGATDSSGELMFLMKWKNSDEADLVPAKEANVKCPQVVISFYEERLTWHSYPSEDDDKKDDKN
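Compound inhibition of the preformed complex between 50 nM HP1-beta and 50 nM biotinylated H3K9me3 peptide was read by AlphaScreen. Buffer was PBS pH 7.4 with 0.01% Tween-20. Incubations ran 30 min at room temperature, with 10 ug/mL donor/acceptor beads.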
Numbers without * were called inactive; [ ] = dose if it differs, or a comment. The call rests on the fitted dose curve; in most records, active means well fitted curve in the direction sought with a large enough effect; inconclusive means small, poorly fitted or top-dose-only effect, or another doubt; inactive means no such curve, though single readings can be large; an effect the other way counts as inactive or inconclusive. Potency means the concentration at half of the fitted maximal effect.

Results for O=C(CSc1nncc2ccccc12)Nc1ccc(C(=O)O)cc1 ?
BAZ2B inh: inconclusive; PLK1 PBD block: -28.5%; Sfp inh: 50.1µM*; JMJD2A Tudor inh: -7.6%; HP1b chromo inh: 39.5%

How did Cc1nnc(NC(=O)CSc2nccn2-c2cccc(Cl)c2)s1 do in these assays?
G9a block: 0.7%[59 µM]; BAZ2B inh: -10.9%; JMJD2A Tudor inh: -20.3%; HP1b chromo inh: 8.6%[57 µM]

Results for Cc1cccc(C)c1NC(=O)NC1(C(=O)N2CCCC2)CCCCC1 ?
G9a block: 2.4%; BAZ2B inh: -9.2%; PLK1 PBD block: -3.9%; Sfp inh: 9.0%; JMJD2A Tudor inh: -3.2%; HP1b chromo inh: 20.2%

How did CC(C)c1ccc(NC(=O)CSC2=Nc3ccccc3C3=NC(CC(=O)NCCc4ccccc4)C(=O)N23)cc1 (centres undefined) do in these assays?
G9a block: 6.7%[59 µM]; BAZ2B inh: -18.5%; JMJD2A Tudor inh: -22.0%; HP1b chromo inh: 26.1%

Results for COc1ccc(/C(O)=C2/C(=O)C(=O)N(CCCN3CCOCC3)C2c2ccc(OC)cc2)cc1 (centres undefined) ?
BAZ2B inh: -9.6%; PLK1 PBD block: -6.2%; Sfp inh: -1.5%; JMJD2A Tudor inh: 3.6%; HP1b chromo inh: 29.4%

How did CCOc1cc(/C=C2\SC(=Nc3ccccc3)N(c3ccccc3)C2=O)ccc1OCC(=O)O do in these assays?
G9a block: inconclusive; BAZ2B inh: inconclusive; PLK1 PBD block: -17.6%; Sfp inh: -17.0%; JMJD2A Tudor inh: -30.1%; HP1b chromo inh: -8.7%

How did O=C(Cc1cccc2ccccc12)Nc1ccc(N2CCOCC2)cc1 do in these assays?
BAZ2B inh: 50.1µM*; PLK1 PBD block: -1.1%; Sfp inh: -2.4%; JMJD2A Tudor inh: -8.9%; HP1b chromo inh: 21.2%

How did O=C(CSc1ccc2ccccc2n1)c1ccccc1 do in these assays?
BAZ2B inh: 139.1%; PLK1 PBD block: -3.6%; Sfp inh: -19.7%; JMJD2A Tudor inh: 80.7%; HP1b chromo inh: 152.1%

Results for CCOC1CCCC(n2cnc3c(=S)nc[nH]c32)O1 (centres undefined) ?
PLK1 PBD block: -20.9%; JMJD2A Tudor inh: 17.8µM*; HP1b chromo inh: inconclusive

Results for CC(CNC(=O)[C@@H](Cc1ccccc1)NC(=O)CC[C@H]1O[C@@H](n2ccc(=O)[nH]c2=O)[C@H](O)[C@@H]1O)c1ccccc1 (some centres undefined) ?
PLK1 PBD block: -5.4%

How did Cc1cc(C(=O)CSc2nc3ccc(Cl)cc3[nH]2)c(C)n1C do in these assays?
G9a block: inconclusive; BAZ2B inh: -7.9%; PLK1 PBD block: -21.1%; Sfp inh: -6.7%; JMJD2A Tudor inh: inconclusive; HP1b chromo inh: -2.4%

How did CCOc1ccc(N(CC(=O)O)S(=O)(=O)c2cccnc2)cc1 do in these assays?
G9a block: 79.4µM*; BAZ2B inh: 5.3%; PLK1 PBD block: -9.8%; Sfp inh: 15.2%; JMJD2A Tudor inh: -16.2%; HP1b chromo inh: 46.3%

What do the screens show for `COc1ccc(C(=O)N/C(=C\c2ccccc2)C(=O)NCCCn2ccnc2)cc1`?
G9a block: 1.2%; BAZ2B inh: 6.1%; PLK1 PBD block: 4.8%; Sfp inh: 1.2%; JMJD2A Tudor inh: 13.4%; HP1b chromo inh: 21.9%

Results for CC(=O)[C@@H]1[C@@H](C(=O)c2ccccc2)[C@]2(C(=O)Nc3ccccc32)[C@H]2C=Cc3cc(F)ccc3N12 ?
G9a block: 8.91µM*; BAZ2B inh: inconclusive; PLK1 PBD block: -29.4%; Sfp inh: -18.7%; JMJD2A Tudor inh: -35.9%; HP1b chromo inh: -30.8%

What do the screens show for `CC(=O)O[C@](C)(CCC=C(C)C)C1CC=C(C)CC1` (some centres undefined)?
Sfp inh: 8.0%

What do the screens show for `O=C(CN1CCN(Cc2ccc(Cl)cc2)CC1)N1CCc2ccccc21`?
G9a block: -20.2%; BAZ2B inh: -22.5%; PLK1 PBD block: -2.3%; Sfp inh: 3.1%; JMJD2A Tudor inh: -13.0%; HP1b chromo inh: 13.4%

How did COc1ccc(NC(=O)CN(C)C(=O)c2ccc3[nH]c4c(c3c2)CC(C)CC4)cc1 (centres undefined) do in these assays?
G9a block: 44.7µM*; BAZ2B inh: inconclusive; PLK1 PBD block: -10.2%; JMJD2A Tudor inh: inconclusive; HP1b chromo inh: inconclusive

How did O=C(O)c1cccc(S(=O)(=O)Nc2ccc([N+](=O)[O-])cc2O)c1 do in these assays?
G9a block: 22.4µM*; BAZ2B inh: -27.8%; PLK1 PBD block: -2.8%; Sfp inh: inconclusive; JMJD2A Tudor inh: inconclusive; HP1b chromo inh: 10.7%

What do the screens show for `COC(=O)[C@@H](N)Cc1ccc(O)c(O)c1`?
G9a block: 3.5%[59 µM]; BAZ2B inh: 4.8%; PLK1 PBD block: -10.0%; Sfp inh: 56.2µM*; JMJD2A Tudor inh: -10.1%; HP1b chromo inh: 14.6%

What do the screens show for `CC(C)Oc1ccc(C(=O)CCN2CCCCC2)cc1`?
G9a block: 7.94µM*; BAZ2B inh: -3.6%; PLK1 PBD block: inconclusive; Sfp inh: -20.2%; JMJD2A Tudor inh: -23.6%; HP1b chromo inh: 54.0%

How did Nc1ccc(Nc2ccc([N+](=O)[O-])cc2[N+](=O)[O-])cc1 do in these assays?
G9a block: 44.7µM*; BAZ2B inh: 28.2µM*; PLK1 PBD block: -1.8%; Sfp inh: -0.2%; JMJD2A Tudor inh: inconclusive; HP1b chromo inh: inconclusive

What do the screens show for `CC(=O)N1CCCc2cc(S(=O)(=O)N3CCC(C(=O)NCc4ccc(N(C)C)cc4)CC3)ccc21`?
G9a block: inconclusive; BAZ2B inh: -7.9%; JMJD2A Tudor inh: inconclusive; HP1b chromo inh: 8.2%[57 µM]

How did Cc1c(NC(=O)C(=O)/C=C(\O)c2ccc(Cl)cc2)c(=O)n(-c2ccccc2)n1C do in these assays?
G9a block: -18.0%[59 µM]; BAZ2B inh: inconclusive; PLK1 PBD block: 0.2%; Sfp inh: -0.6%; JMJD2A Tudor inh: 12.6µM*; HP1b chromo inh: -1.3%

How did Cc1[nH]nc2c1C(c1ccsc1C)C(C#N)=C(N)O2 (centres undefined) do in these assays?
G9a block: 79.4µM*; BAZ2B inh: 1.3%; PLK1 PBD block: -15.5%; Sfp inh: 13.1%; JMJD2A Tudor inh: -23.9%; HP1b chromo inh: 12.0%

What do the screens show for `O=C(N/N=C/c1ccc(OC2CSC2)cc1)c1ccccc1`?
G9a block: 5.4%[59 µM]; BAZ2B inh: -7.7%; PLK1 PBD block: 1.2%; Sfp inh: -11.0%; JMJD2A Tudor inh: -2.3%; HP1b chromo inh: 19.1%

How did O=C(NCc1cccnc1)c1cc(C2CCCCN2S(=O)(=O)c2ccc(F)cc2F)on1 (centres undefined) do in these assays?
PLK1 PBD block: -6.2%
